# Tested on: Perkinsus marinus PRA240
# Assay: ATP content (proliferation) relative to DMSO control; higher = more parasite growth (less inhibition)
# Conditions: 20 µM; 4 days
# Method: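 Perkinsus marinus PRA240 trophozoites (2-5x10^6 cells/ml, 100 µl, 96-well) were exposed once to MMV Malaria Box compounds at 20 µM (0.1% DMSO) in triplicate. ATP content (ATPlite bioluminescence) was read at day 4 post-exposure and normalised to DMSO + cells control wells (100% activity). Compounds were identified by joining plate and well to the Malaria Box list.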
row,SMILES,ATP content [%]
1,CCN(CC)CCCNc1nc(-c2ccc(Cl)cc2)nc2ccccc12,99.6
2,CCOc1ccc(CCNC(=O)c2cccs2)cc1OCC,67.6
3,COc1cccc(-c2nn(C)c3sc(C(=O)NCCN4CCN(c5ccccc5F)CC4)cc23)c1,89.7
4,Cc1[nH]c(-c2ccc(F)cc2)cc1C(=O)NC1CCN(Cc2ccccc2)CC1,108
5,Cc1ccc(S(=O)(=O)c2c(COC(=O)c3cccc(C)c3)c(-c3ccccc3)nn2C)cc1,162
6,COc1cccc(C(=O)NC(c2ccc(C)cc2)c2cc(Cl)c3cccnc3c2O)c1 (configuration not stated),39.5
7,CCN(CC)c1cc(C)c2cc(NC(=O)c3cccc(OC)c3)ccc2n1,74
8,COc1ccc2nc(C)cc(Nc3ccccc3O)c2c1,163
9,O=C1C2=C(Nc3ccccc3SC2c2ccccc2)c2ccccc21 (configuration not stated),17.1
10,COc1cc(C(=O)Nc2ccc(-c3nc4ccccc4[nH]3)cc2)cc(OC)c1OC,124
11,CCCCNc1nc(NC(C)(C)C)nc(NC(C)(C)C)n1,116
12,O=c1nc(C=Cc2ccc(Br)cc2)oc2ccccc12,11.1
13,O=C(NCc1ccco1)C1CCN(S(=O)(=O)c2ccc(Cl)cc2)CC1,89.8
14,O=C(Nc1nc(-c2ccccn2)cs1)c1ccccc1Br,8.72
15,CCOC(=O)c1cnc2c(CC)cccc2c1O,80.1
16,CCCCc1ccc(NS(=O)(=O)c2cc3c4c(c2)CCN4C(=O)CC3)cc1,115
17,Cn1c(=O)c2cc(C(=O)NCCCN3CCCCCC3)sc2c2ccccc21,86.3
18,O=C(Nc1cccc(-c2nc3ccccc3[nH]2)c1)c1cccc(NC(=O)c2ccco2)c1,126
19,COCCNCC(O)Cn1c2ccc(Cl)cc2c2cc(Cl)ccc21 (configuration not stated),143

row,SMILES,ATP content [%]
1,Oc1ccc(Cl)cc1CNc1nc2ccccc2[nH]1,49.7
2,CCC(C)NCC(O)(c1ccc(Cl)cc1)c1ccc(Cl)cc1 (configuration not stated),78.7
3,Oc1ccc(-c2nc(-c3ccc4oc5ccc(-c6[nH]c(-c7ccc(O)cc7)nc6-c6ccccc6)cc5c4c3)c(-c3ccccc3)[nH]2)cc1,124
4,COc1ccc(C(O)(CCC(C)C)C(CN2CCOCC2)c2ccc(Cl)cc2)cc1 (configuration not stated),91.9
5,Cc1ccc(Nc2nc(N)c3ccccc3n2)cc1Cl,4.69
6,Cc1ccc(-c2cc(C(=O)Nc3ccc(S(=O)(=O)N4CCCCC4)cc3)[nH]n2)c(O)c1,104
7,O=C(Nc1ccc(Cl)cc1C(=O)Nc1ccncc1)c1ccc(Cl)cc1Cl,103
8,CCOc1cc2c(cc1OCC)C(c1cc(Cl)ccc1O)NCC2 (configuration not stated),91.6
9,CCOc1cc2c(cc1OCC)C(c1cc(Cl)c(O)c(OCC)c1)NCC2 (configuration not stated),97.3
10,CCN(CC)S(=O)(=O)c1ccc(-c2csc(Nc3ccc(C)c(C)c3)n2)cc1,142
11,COc1ccc(-c2nc(N3CCN(C(=O)C4CCCCC4)CC3)c3c4c(sc3n2)CCCC4)cc1,69.7
12,CC(C)(C)c1ccc(C2CC3=Nc4ccccc4N(C(=O)c4ccccc4Cl)C(c4ccc(F)cc4)C3=C(O)C2)cc1 (configuration not stated),129
13,COc1ccc(C(=O)NC(c2ccc(Cl)cc2Cl)c2cc(Cl)c3cccnc3c2O)cc1 (configuration not stated),96.4
14,Oc1ccccc1CN1CCC2(CCCN(Cc3ccccc3F)C2)C1 (configuration not stated),70.1
15,OC(CNCC1CCCO1)Cn1c2ccc(Cl)cc2c2cc(Cl)ccc21 (configuration not stated),142
16,CN(C)CCNc1cc(-c2ccccc2)nc2ccccc12,106
17,CCOc1ccc(C2N(C)c3ccccc3N2C)cc1,131
18,Clc1ccc2[nH]c3c(NCCCN4CCOCC4)ncnc3c2c1,163

# Reference: the supplement of paper PMC4206467
